Measurements: PubChem BioAssay AID1159580 (chemical genetic matrix, 2015)
Screen size: about 5,500 compounds; about 2,000 (36%) were called active. Roughly 18% stayed inconclusive and do not appear here. Cut-off read from the data, not from the text of the source: active = normalized growth mostly below about 0.91 (no sharp cut-off); inconclusive = no clear call, values can overlap the other calls; inactive = mostly above about 0.92. The list shows a part of the results.

Experiment: chemical genetic growth profiling, strain panel (AID 1159580);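 note: tested at 20 µM; growth read once vehicle control cultures reached saturation at 30 °C; 1 = growth at the plate median or of vehicle wells; lower values mean less growth of the strain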
Conditions: S. cerevisiae deletion strains, growth OD
[1] = locus YDL101C, strain DUN1, stronger effect = lower value
[2] = locus YHR030C, strain SLT2, stronger effect = lower value

Measured: normalized growth

Cc1ccc(/C=C2\CCc3ccccc3C2=O)o1
active: locus YAL013W, strain DEP1, stronger effect = lower value 0.451 | locus YBR229C, strain ROT2, stronger effect = lower value 0.43 | [1] 0.472 | locus YDL134C, strain PPH21, stronger effect = lower value 0.381 | locus YDR150W, strain NUM1, stronger effect = lower value 0.563 | locus YEL061C, strain CIN8, stronger effect = lower value 0.531 | locus YGR078C, strain PAC10, stronger effect = lower value 0.794 | [2] 0.126 | locus YHR087W, strain rtc3, stronger effect = lower value 0.528 | locus YJR043C, strain POL32, stronger effect = lower value 0.421 | locus YJR075W, strain HOC1, stronger effect = lower value 0.676 | locus YLR039C, strain RIC1, stronger effect = lower value 0.275 | locus YLR058C, strain SHM2 (second series), stronger effect = lower value 0.934 | locus YLR085C, strain ARP6, stronger effect = lower value 0.208 | locus YLR262C, strain YPT6, stronger effect = lower value 0.354 | locus YML094W, strain GIM5, stronger effect = lower value 0.347 | locus YMR219W, strain ESC1, stronger effect = lower value 0.765 | locus YMR263W, strain SAP30, stronger effect = lower value 0.464 | locus YNL153C, strain GIM3, stronger effect = lower value 0.459 | locus YNL298W, strain CLA4 (second series), stronger effect = lower value 0.315 | locus YNL322C, strain KRE1, stronger effect = lower value 0.755 | locus YNR030W, strain Alg12, stronger effect = lower value 0.205 | locus YPL055C, strain LGE1, stronger effect = lower value 0.263 | locus YPL241C, strain CIN2, stronger effect = lower value 0.224 | locus YPR135W, strain CTF4, stronger effect = lower value 0.264

O=C1/C(=C/c2ccccn2)CCc2ccccc21
inactive: locus YAR019C, strain CDC15, stronger effect = lower value 0.923 | locus YBL105C, strain PKC1, stronger effect = lower value 0.944 | locus YBR135W, strain CKS1, stronger effect = lower value 0.95 | locus YBR136W, strain MEC1, stronger effect = lower value 0.929 | locus YBR160W, strain CDC28, stronger effect = lower value 0.957 | locus YDL017W, strain CDC7, stronger effect = lower value 0.954 | locus YDL028C, strain MPS1, stronger effect = lower value 0.94 | [1] 0.948 | locus YDL108W, strain KIN28, stronger effect = lower value 0.936 | locus YDL132W, strain cdc53, stronger effect = lower value 0.936 | locus YDL214C, strain PRR2, stronger effect = lower value 0.927 | locus YDR052C, strain DBF4, stronger effect = lower value 0.96 | locus YDR054C, strain cdc34, stronger effect = lower value 0.937 | locus YDR226W, strain ADK1, stronger effect = lower value 0.948 | locus YDR477W, strain SNF1, stronger effect = lower value 0.897 | locus YER123W, strain YCK3, stronger effect = lower value 0.814 | locus YER133W, strain GLC7, stronger effect = lower value 0.897 | locus YFL009W, strain cdc4, stronger effect = lower value 0.929 | locus YFL029C, strain CAK1, stronger effect = lower value 0.912 | locus YFR003C, strain YPI1, stronger effect = lower value 0.954 | locus YFR019W, strain FAB1, stronger effect = lower value 0.951 | locus YFR028C, strain CDC14, stronger effect = lower value 0.935 | locus YGR040W, strain KSS1, stronger effect = lower value 0.837 | locus YGR052W, strain FMP48, stronger effect = lower value 0.919 | locus YGR092W, strain DBF2, stronger effect = lower value 0.813 | [2] 0.88 | locus YHR079C, strain IRE1, stronger effect = lower value 0.869 | locus YHR082C, strain KSP1, stronger effect = lower value 0.921 | locus YHR205W, strain SCH9, stronger effect = lower value 0.878 | locus YIL147C, strain SLN1, stronger effect = lower value 0.939 | locus YJL095W, strain BCK1, stronger effect = lower value 0.863 | locus YJL128C, strain PBS2, stronger effect = lower value 0.937 | locus YJL157C, strain FAR1, stronger effect = lower value 0.939 | locus YJR016C, strain ILV3, stronger effect = lower value 0.94 | locus YJR066W, strain TOR1 (second series), stronger effect = lower value 0.633 | locus YJR066W, strain TOR1, stronger effect = lower value 0.855 | locus YKL048C, strain ELM1, stronger effect = lower value 0.952 | locus YKL067W, strain YNK1, stronger effect = lower value 0.928 | locus YKL101W, strain HSL1, stronger effect = lower value 0.922 | locus YKL193C, strain SDS22, stronger effect = lower value 0.937 | locus YKL203C, strain TOR2, stronger effect = lower value 0.912 | locus YLR133W, strain CKI1, stronger effect = lower value 0.935 | locus YLR403W, strain SFP1, stronger effect = lower value 0.869 | locus YML070W, strain DAK1, stronger effect = lower value 0.896 | locus YMR001C, strain CDC5, stronger effect = lower value 0.944 | locus YMR205C, strain PFK2 (second series), stronger effect = lower value 0.948 | locus YMR277W, strain FCP1, stronger effect = lower value 0.939 | locus YNL006W, strain LST8, stronger effect = lower value 0.967 | locus YNL020C, strain ARK1, stronger effect = lower value 0.948 | locus YNL161W, strain CBK1, stronger effect = lower value 0.941 | locus YNL183C, strain NPR1, stronger effect = lower value 0.84 | locus YNL207W, strain RIO2, stronger effect = lower value 0.943 | locus YNL222W, strain SSU72, stronger effect = lower value 0.942 | locus YNL307C, strain MCK1 (second series), stronger effect = lower value 0.913 | locus YOL078W, strain AVO1, stronger effect = lower value 0.935 | locus YOL136C, strain PFK27, stronger effect = lower value 0.919 | locus YOR061W, strain CKA2, stronger effect = lower value 0.934 | locus YOR119C, strain RIO1, stronger effect = lower value 0.91 | locus YOR231W, strain MKK1, stronger effect = lower value 0.875 | locus YOR329C, strain SCD5, stronger effect = lower value 0.948 | locus YPL031C, strain PHO85, stronger effect = lower value 0.874 | locus YPL153C, strain RAD53, stronger effect = lower value 0.883 | locus YPL204W, strain HRR25, stronger effect = lower value 0.862 | locus YPL209C, strain IPL1, stronger effect = lower value 0.944 | locus YPL256C, strain CLN2, stronger effect = lower value 0.861 | locus YPR025C, strain CCL1, stronger effect = lower value 0.945 | locus YPR106W, strain ISR1, stronger effect = lower value 0.96 | locus YPR111W, strain DBF20, stronger effect = lower value 0.955 | strain NNK1, stronger effect = lower value 0.967 | strain TSCII, stronger effect = lower value 0.93
active: locus YLR113W, strain HOG1, stronger effect = lower value 0.742
